KCNQ2 block – blocks the rat KCNQ2 potassium channel | O88943 | CHO-K1 KCNQ2, FluxOR thallium flux, 20 min; stronger effect = lower value | B-score at 10 µM | 310,000 tested, 1.1% active;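 active means fluorescence ratio B-score at most minus 3 library SDs, with starting brightness B-score within 2 library SDs, cut at about -5.5 in these data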
KCNQ2 enhance – potentiators of rat KCNQ2 potassium channel. CHO-K1 KCNQ2, FluxOR thallium flux fluorescence; stronger effect = higher value. B-score at 10 µM. 310,000 tested, 0.54% active. AID 2239;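 active means fluorescence ratio B-score at least 3 SD of library B-scores, with initial fluorescence B-score within 3 of them, cut at about 5.3 in these data; same plate scores as AID 2156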;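 further: B-score of peak minus minimum over baseline fluorescence ratio after K+ and Tl+ stimulus; positive B-score means potentiation of KCNQ2 with more thallium influx and brighter signal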
Kir21 conf inh – confirmation of mouse Kir2.1 potassium channel inhibitors | shares compounds with KCNQ2 enhance | 2,300 tested, 41% active | AID 2032 | Tl flux remaining, % of negative control (stronger effect = lower value), % at 10 µM | Kir2.1-expressing cells, FluxOR thallium flux fluorescence; stronger effect = lower value;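 active means Primary-screen hit whose thallium flux fell at least 3 control SD below untreated wells in both duplicates, with normal baseline fluorescence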
Target sequence (P35561 whole entry, looked up): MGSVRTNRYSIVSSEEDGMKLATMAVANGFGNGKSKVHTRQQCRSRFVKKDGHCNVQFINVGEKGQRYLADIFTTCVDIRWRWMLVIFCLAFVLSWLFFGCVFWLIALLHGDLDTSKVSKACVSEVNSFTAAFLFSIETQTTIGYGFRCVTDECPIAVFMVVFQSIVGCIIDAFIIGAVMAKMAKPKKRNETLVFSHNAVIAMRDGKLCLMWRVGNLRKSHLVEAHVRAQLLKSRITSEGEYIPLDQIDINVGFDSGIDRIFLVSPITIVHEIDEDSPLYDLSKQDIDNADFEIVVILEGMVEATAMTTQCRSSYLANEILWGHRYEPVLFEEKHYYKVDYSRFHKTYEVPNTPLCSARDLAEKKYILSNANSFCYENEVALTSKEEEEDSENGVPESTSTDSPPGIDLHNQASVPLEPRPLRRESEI
HEK293 ctr – parental HEK293 activity in Kir2.1 inhibitor counter-screen. shares compounds with KCNQ2 enhance. parental HEK293 cells, FluxOR thallium flux fluorescence; 0% = unstimulated blank wells. FluxOR signal as % of negative control (100 = no effect), % at 10 µM. 2,300 tested, 19% active. AID 2105;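 active means dye signal at least 3 control SD above or below untreated wells in both duplicates, raw fluorescence within 3, either direction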;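 further: percent is based on the flux ratio of peak minus minimum fluorescence over baseline F0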
CHO-K1 Tl ctr – parental CHO-K1 activity in KCNQ2 potentiator counter-screen | shares compounds with KCNQ2 enhance | activity increase over 3SD of controls, % at 10 µM | 1,200 tested, 43% active | parental CHO-K1 cells, FluxOR thallium flux fluorescence; zero = vehicle mean+3SD, 100% = vehicle-minus-blank window;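 active means signal rise of at least 3 SD above the untreated control mean, in both duplicate wells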;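 further: counter screen of KCNQ2 potentiator hits so any rise reflects channel-independent effects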
KCNQ1 sel pot – human KCNQ1 counter-target activity of KCNQ2 potentiators; shares compounds with KCNQ2 enhance; CHO KCNQ1 stable, FluxOR thallium flux fluorescence; beyond 3SD, as % of vehicle-control signal; activation over 3SD threshold, % at 10 µM; 1,200 tested, 28% active; AID 2283;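 active means fluorescence ratio rise of at least 3 SD of vehicle wells above their mean, in both replicate wells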
KCNQ2 pot confirm – confirmation of rat KCNQ2 potassium channel potentiators; CHO-KCNQ2 cells, FluxOR thallium flux fluorescence; potentiation, less the hit threshold, % at 10 µM; shares compounds with KCNQ2 enhance; AID 2287; 1,200 tested, 68% active;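 active means fluorescence ratio rising 3 SD or more over the vehicle control mean in both replicates, plus primary screen hit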;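 further: peak minus minimum thallium fluorescence divided by baseline after K/Tl stimulus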
Kir21 spec – mouse Kir2.1 off-target activity of KCNQ2 potentiators | activity over 3SD threshold, % at 10 µM | 1,200 tested, 2% active | HEK293 Kir2.1, FluxOR thallium flux fluorescence | shares compounds with KCNQ2 enhance;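 active means fluorescence ratio rise of at least 3 SD above the vehicle-control mean, seen in both replicates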
KCNQ2 W236L pot – rat KCNQ2 W236L mutant potentiation by KCNQ2 potentiators; shares compounds with KCNQ2 enhance; CHO KCNQ2-W236L, automated patch clamp current; current increase over 3SD of negative controls (%), stronger effect = higher value, % at 25 µM; 940 tested, 10% active; AID 2558;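 active means current increase at least 3 SD of the untreated controls above them in both duplicate recordings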
Of the large screens only hits and unclear results are named; the others gave an inactive call (follow-up assays come after a bar, where shown). Shown are actives, neighbours in structure and some others; about 1.6% of the full set was active somewhere.

O=S(=O)(NCCSCc1ccc(Cl)cc1Cl)c1ccc2c(c1)OCCO2	none (no result: KCNQ2 enhance)
Cc1cccc(NC(=O)c2c([N+](=O)[O-])cnn2C)c1	none
Cc1cc(C(=O)CSc2nc3ccccc3[nH]2)c(C)n1C	none (no result: KCNQ2 enhance)
NC(=O)c1sc2nc(N3CCCCC3)c3c(c2c1N)CCCC3	KCNQ2 enhance 6.65 | Kir21 conf inh inactive | HEK293 ctr inactive | CHO-K1 Tl ctr 10.5 | KCNQ1 sel pot inactive | KCNQ2 pot confirm inactive | Kir21 spec inactive | KCNQ2 W236L pot inactive
CC(=O)N1CC=CC1(CC(C)C)C(=O)NCCc1c[nH]c2ccccc12 (centres undefined)	none
Cn1cnc([N+](=O)[O-])c1S(=O)(=O)c1ccc(Cl)cc1	none (no result: KCNQ2 enhance) | Kir21 conf inh 70% | HEK293 ctr 68%
Cc1ccc(S(=O)(=O)NC(C)c2ccccc2)cc1[N+](=O)[O-] (centres undefined)	none | Kir21 conf inh 46.0% | HEK293 ctr inactive
CSc1ccc(CN2CCC(Cc3ccccc3)CC2)cc1	none (no result: KCNQ2 enhance) | Kir21 conf inh 17.5% | HEK293 ctr inactive
CCOc1cccc2cc(C(=O)NCc3ccccc3)c(=N)oc12	none (no result: KCNQ2 enhance)
Cc1cccc(N2CCN(C(=O)c3ccc(NC4=NC5CS(=O)(=O)CC5S4)cc3)CC2C)c1 (centres undefined)	none (no result: KCNQ2 enhance)
Nc1ncccc1OCc1ccc(Cl)c(Cl)c1	KCNQ2 enhance 5.37 | Kir21 conf inh inactive | HEK293 ctr inactive | CHO-K1 Tl ctr inactive | KCNQ1 sel pot inactive | KCNQ2 pot confirm inactive | Kir21 spec inactive
COc1cc(C(C[N+](=O)[O-])c2c(N)n(C)c(=O)n(C)c2=O)ccc1O (centres undefined)	none (no result: KCNQ2 enhance)
CCOC(=O)c1c(-c2cccs2)csc1NC(=O)c1ccncc1	none
O=C(CC1CCCC1)Nc1ccc2c(c1)CCC2	KCNQ2 enhance 26.3 | Kir21 conf inh inactive | HEK293 ctr inactive | CHO-K1 Tl ctr inactive | KCNQ1 sel pot inactive | KCNQ2 pot confirm 80.4 | Kir21 spec inactive | KCNQ2 W236L pot inactive
Cc1[nH]c(=O)[nH]c(=S)c1C(=O)Nc1ccc(Cl)c(Cl)c1	none (no result: KCNQ2 enhance)
Cc1cc2ncn(-c3ncnc4sc5c(c34)CCCC5)c2cc1C	none (no result: KCNQ2 enhance)
Oc1ccc2ccccc2c1CNc1ccc(Br)cc1	none (no result: KCNQ2 enhance)
Cc1ccc(CN2CCC(c3cc(-c4ccc(Cl)cc4)n[nH]3)CC2)cc1	none (no result: KCNQ2 enhance)
CC(C)c1ccc(C(C)NC(=S)NC2CCCCC2)cc1 (centres undefined)	KCNQ2 enhance 16.4 | Kir21 conf inh inactive | HEK293 ctr inactive | CHO-K1 Tl ctr inactive | KCNQ1 sel pot inactive | KCNQ2 pot confirm 39.4 | Kir21 spec inactive | KCNQ2 W236L pot inactive
COc1ccc(C(=O)Nc2c(-c3ccccc3)nc3ccccn23)c(OC)c1	none (no result: KCNQ2 enhance)
CC(C(=O)N1CCCC1)N(c1ccccc1)S(C)(=O)=O (centres undefined)	none (no result: KCNQ2 enhance)
COc1ccc(C(=O)CCN2CCN(c3ccccc3F)CC2)cc1	none (no result: KCNQ2 enhance)
Cc1ccccc1CN(C)CC(=O)NC(C)CCc1ccccc1 (centres undefined)	KCNQ2 block -6.6 | Kir21 conf inh 34.5% | HEK293 ctr inactive
COc1cccc(-c2nc(NCCN3CCOCC3)c3ccccc3n2)c1O	none (no result: KCNQ2 enhance)
Nc1nc(SCC(=O)Nc2ccc(Oc3ccccc3)cc2)n[nH]1	none
CN(C)c1nnnn1Cc1ccccc1	none (no result: KCNQ2 enhance)
COc1ccccc1C(=O)NC(CCSC)C(=O)NCCCSc1ccccc1 (centres undefined)	none (no result: KCNQ2 enhance)
COc1cccc(CNC(=O)CCS(=O)(=O)c2ccc3c(c2)oc(=O)n3C)c1	none
O=C(COC(=O)C1(c2ccccc2F)CCCC1)NCc1cccs1	none (no result: KCNQ2 enhance) | Kir21 conf inh 73.0% | HEK293 ctr inactive
CC(=O)Nc1ccc(S(=O)(=O)NCCC(=O)OCc2ccc([N+](=O)[O-])cc2)cc1	none
Cc1cc(C)c(NC(=O)CC(C)(C)C)c(Cl)c1	KCNQ2 enhance 25 | Kir21 conf inh inactive | HEK293 ctr inactive | CHO-K1 Tl ctr inactive | KCNQ1 sel pot inactive | KCNQ2 pot confirm 73 | Kir21 spec inactive | KCNQ2 W236L pot inactive
CNC(=O)CSc1nc2ccccc2c(=O)n1C1CCCCC1	none (no result: KCNQ2 enhance)
OC(CNCc1ccco1)Cn1c2ccccc2c2ccccc21 (centres undefined)	none (no result: KCNQ2 enhance) | Kir21 conf inh 72% | HEK293 ctr inactive
Cc1cc(C)c(Cn2c3ccccc3c3cnn(CC(=O)NCc4ccccn4)c(=O)c32)c(C)c1	KCNQ2 enhance 14 | Kir21 conf inh inactive | HEK293 ctr inactive | CHO-K1 Tl ctr inactive | KCNQ1 sel pot inactive | KCNQ2 pot confirm 8.7 | Kir21 spec inactive | KCNQ2 W236L pot inactive
CCCC(=O)Nc1ccccc1Sc1ncnc2scc(-c3ccccc3)c12	none (no result: KCNQ2 enhance)
CCOc1cc(CNCCO)cc(Br)c1OCc1ccc(Cl)cc1Cl	KCNQ2 block -13 | Kir21 conf inh 21% | HEK293 ctr inactive
CCOc1nc2cnccc2n(CC(=O)Nc2c(C)cccc2CC)c1=O	none
Clc1cccc(CN2CCC(Cc3ccccc3)CC2)c1	none (no result: KCNQ2 enhance) | Kir21 conf inh 71.0% | HEK293 ctr inactive
CCO[C@@H]1OC(C(=O)N2CCOCC2)=C[C@H](c2ccc(C(F)(F)F)cc2)[C@H]1CCCO	none (no result: KCNQ2 enhance)
Cc1cccc(NC(=O)C(=O)NNC(=O)c2ccc(C(C)(C)C)cc2)c1	KCNQ2 enhance 16.3 | Kir21 conf inh inactive | HEK293 ctr inactive | CHO-K1 Tl ctr 22.5 | KCNQ1 sel pot 4.1 | KCNQ2 pot confirm 44.1 | Kir21 spec inactive | KCNQ2 W236L pot inactive
O=C(NC(=S)Nc1cccc(Cl)c1N1CCCCC1)c1ccco1	KCNQ2 enhance 8.29 | Kir21 conf inh inactive | HEK293 ctr inactive | CHO-K1 Tl ctr 43.9 | KCNQ1 sel pot inactive | KCNQ2 pot confirm 6.2 | Kir21 spec inactive | KCNQ2 W236L pot inactive
O=[N+]([O-])c1c(Nc2ccc(O)cc2)cc(Cl)c2nonc12	KCNQ2 block -10 | Kir21 conf inh 66% | HEK293 ctr inactive
CCc1ccc(S(=O)(=O)NCCOc2cccc3cccnc23)cc1	none (no result: KCNQ2 enhance) | Kir21 conf inh 69.5% | HEK293 ctr inactive
CN(C)N1C(N)=C(C#N)C(c2cccc([N+](=O)[O-])c2)C2=C1CC(C)(C)CC2=O (centres undefined)	none
COC(=O)CSc1nnc(CSc2nc(C)cc(C)n2)n1Cc1ccco1	none (no result: KCNQ2 enhance)
CC(C)(C)c1ccccc1OCCCCCn1ccnc1	KCNQ2 block -6.1 | Kir21 conf inh 39% | HEK293 ctr inactive
O=C(COC(=O)c1nc(Cl)ccc1Cl)NNC(=O)c1cccs1	none
COc1cc2c(cc1OC)CN(C(=O)c1sc(-c3cnccn3)nc1C)CC2	none
COCCCNC(=O)Cn1cc(/C=C(\C#N)C(=O)NC2CC2)c2ccccc21	none

Compound activity: PubChem BioAssay, Johns Hopkins Ion Channel Center
